In all, about 68,000 sequences were measured (“fluorescence intensity (a.u.)”: median about 9,100, highest 2% from about 16,000 on). The entries come from a sample that favours the highest values as a whole.

For the assay, the target named is OsWRKY34 (Oryza sativa, UniProt Q0JBA9 1-250). The experiment in a line: protein-binding microarray (RPBM); PBS, 2% BSA, 51.3 ng/ul salmon testes DNA, 50 uM zinc acetate, 200 nM TF, 25 C, 1 h; high values mean tight binding. As to conditions: protein: recombinant; tags: N-terminal polyhistidine and DsRed monomer fusion (pET32a); label: CyDye5-dUTP incorporated in the synthesized complementary strand; 3' TTTTT single-stranded linker to array surface; dsDNA, one strand shown. The method, boiled down: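 A custom Agilent array was converted to double-stranded form by primer extension with Cy5-dUTP and blocked with 2% BSA. Protein at 200 nM in PBS with 2% BSA, salmon testes DNA and 50 µM zinc acetate was applied for 1 h at 25 °C, followed by washing. The proteins were polyhistidine–DsRed N-terminal fusions of transcription factors, expressed in E. coli BL21-CodonPlus and Ni–NTA-purified. The binding signal is per-feature fluorescence intensity (arbitrary units) from an Axon 4000B scanner.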
OsWRKY34, sequence (Q0JBA9 entry or part of it): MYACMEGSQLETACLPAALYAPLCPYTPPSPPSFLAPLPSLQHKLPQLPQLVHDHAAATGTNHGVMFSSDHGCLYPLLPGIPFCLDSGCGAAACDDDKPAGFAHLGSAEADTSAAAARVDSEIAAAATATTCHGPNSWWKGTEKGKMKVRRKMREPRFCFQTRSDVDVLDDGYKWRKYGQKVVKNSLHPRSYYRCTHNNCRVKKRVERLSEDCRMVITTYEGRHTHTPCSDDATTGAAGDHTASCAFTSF
Turning to “TGGTTTGCATCTCTTCTTGCTCTTTGGAGGATTTACTACTCGGAGTCACCTAGTGCAG”, the binding signal is 9510 fluorescence intensity (a.u.).
Turning to “CCCGTTGACCCAAATTTTCGTTCTCCTCACCGAGTATAGTCGGAGTCACCTAGTGCAG”, the binding signal is 17200 fluorescence intensity (a.u.).
As for “ACGCCGTTGACTTTTTTAAACATGTTTAACCGTTCATCTTCGGAGTCACCTAGTGCAG”, the figure is 47400 fluorescence intensity (a.u.).
As for “TTGAGTTGTGTTCTTGGTTGGGGAGGAGGAGGAGGAGATGCGGAGTCACCTAGTGCAG”, the figure is 15100 fluorescence intensity (a.u.); as for “CACTTCTTTTCTCTATGGCGGCATCTGAATCTATGTGGATCGGAGTCACCTAGTGCAG”, 9450 fluorescence intensity (a.u.); as for “TGCCTCCTTTTGTTTTGCGTCTCCTTATCAGAGTGGATTGCGGAGTCACCTAGTGCAG”, 8350 fluorescence intensity (a.u.).
Regarding “TGGTCTTGCTGGTTGCTGCGTATTTGGCTGTATTGGTTATCGGAGTCACCTAGTGCAG”, the binding signal was 8380 fluorescence intensity (a.u.).
As for “TCCTTTTTTTTGGGTGCTTTTCTTTTGTATAGCACTGTACCGGAGTCACCTAGTGCAG”, the binding signal was 65500 fluorescence intensity (a.u.).
In the case of “TTGGGGTTGGCGGGAATTAGGGTTTCGTTGGTGGGGTTTTCGGAGTCACCTAGTGCAG” it was 25900 fluorescence intensity (a.u.); in that of “TTTCATCGTTTAGTGTCTTACTCCCTTTCCGATGGTCAACCGGAGTCACCTAGTGCAG”, 9340 fluorescence intensity (a.u.); in that of “CGGTTGACTTTTTTTTTCTAATAAGCCAAAACGGCTTATTCGGAGTCACCTAGTGCAG”, 18800 fluorescence intensity (a.u.).
In the case of “ACTGTCGTGCCACAGTGGACGTGTGCGGCAGGTGAAGCACCGGAGTCACCTAGTGCAG” it was 49100 fluorescence intensity (a.u.); in that of “CCGTGTTGTCGTTCCTCCAAATTTGTACCGTTTTCCCTCTCGGAGTCACCTAGTGCAG”, 8770 fluorescence intensity (a.u.); in that of “CCGTTCGCCACGTCCATCCGTTTTCTGTGCCATAGGCAGGCGGAGTCACCTAGTGCAG”, 9340 fluorescence intensity (a.u.).
As for “GTCGTCCAATGGCATGCCTCGCCCTGATTTTTATCGGGCCCGGAGTCACCTAGTGCAG”, the figure is 12700 fluorescence intensity (a.u.); as for “AATATATGACGCCGTTAACTTTTCGAACAACATTTGACTACGGAGTCACCTAGTGCAG”, 9760 fluorescence intensity (a.u.).
On to “TCGTCATCATCCTCGCCGCCATCGCCATCGCCATTGCCTACGGAGTCACCTAGTGCAG”, for which the binding signal is 9180 fluorescence intensity (a.u.).
In the case of “CCCTCCCGTCAGTTGACCGTTAGTTGACCGTGTATTTTCTCGGAGTCACCTAGTGCAG”, the binding signal was 12200 fluorescence intensity (a.u.).
As to “GGTATCTGTTGCTGCTTGCTGGTTCTCGTGCTATTGTTCTCGGAGTCACCTAGTGCAG”, the binding signal was 19900 fluorescence intensity (a.u.).
Take “TTCTTCCCAGCCAGTGTTCCTAGTATCCATTCTCTCTCAACGGAGTCACCTAGTGCAG”: the binding signal was 9850 fluorescence intensity (a.u.).
As for “AGCTGAGGGGCGGCGGCGGCTGGCAAGGGGCGGCGGCGGCCGGAGTCACCTAGTGCAG”, the binding signal is 10900 fluorescence intensity (a.u.).
“GGCCGGGCGAGGCGCTGGGAGGTGGCGGCTAGCGGCGGGGCGGAGTCACCTAGTGCAG”: the binding signal is 8500 fluorescence intensity (a.u.).
Regarding “AGGCTTCCAATCTTGTGCTAATCTGCTGGTGAAGTATATGCGGAGTCACCTAGTGCAG”, the binding signal was 8480 fluorescence intensity (a.u.).
For “TGTCCAGTCGTCACCCTGCTGCTTCCCTGCCACTGCCCTACGGAGTCACCTAGTGCAG”, the binding signal is 17000 fluorescence intensity (a.u.).
Consider “GTCAAACATGTGCTAAAAAGTCAACAGTGTCAAACATTTCCGGAGTCACCTAGTGCAG”, for which the binding signal was 9540 fluorescence intensity (a.u.).
Turning to “CTCCGCATCCCTCTCGCTCCTACCTTACCCCTCGCCGCCACGGAGTCACCTAGTGCAG”, the binding signal is 10200 fluorescence intensity (a.u.).
Turning to “TTAAAAAAAGTTGGGTAATTGTGGGGTTTGTTTTTTCTCCCGGAGTCACCTAGTGCAG”, the binding signal is 9490 fluorescence intensity (a.u.).
Consider “CTCACCATTTCATTTTATTTTTCATTTTTCACCACAAATTCGGAGTCACCTAGTGCAG”, for which the binding signal is 9050 fluorescence intensity (a.u.).
On to “GCCTCGCCCTCGCGTCGTCACCTCTCGCCATGGCCCACTACGGAGTCACCTAGTGCAG”, for which the binding signal was 9950 fluorescence intensity (a.u.).
For “GTGGGATTCGCCTGCTTGCTTGCTGGGGCCTTGGGAAATGCGGAGTCACCTAGTGCAG”, the binding signal was 8230 fluorescence intensity (a.u.).
“GGGAGGGAGAGGAGGCGGAGGAGGAGGAGGTGGAGGAGTACGGAGTCACCTAGTGCAG”: the binding signal was 8610 fluorescence intensity (a.u.).
Turning to “GTTCTATTGTACTGGTCAGTTCAGTGGACTCGGTTCTGTTCGGAGTCACCTAGTGCAG”, the binding signal is 9260 fluorescence intensity (a.u.).
On to “TGGTTTGGTTTGGTTCTTTGTTGTTGCTGCCGCTGCCGCGCGGAGTCACCTAGTGCAG”, for which the binding signal is 31400 fluorescence intensity (a.u.).
For the sequence “GGGGACGCAGGAGGAGGTGGGTGGGTCGAGCTCGCTTGCGCGGAGTCACCTAGTGCAG”, the binding signal is 15400 fluorescence intensity (a.u.).
Regarding “TGCAAAGTAGTAGTTGGGGATTTAATAGTGGCTTACAATACGGAGTCACCTAGTGCAG”, the binding signal was 8620 fluorescence intensity (a.u.).
In the case of “ACATTTTAATTTGTAGGGAGAGGTACTATGGGCTTAACTTCGGAGTCACCTAGTGCAG” it was 9750 fluorescence intensity (a.u.); in that of “GTGGACGTTTTTGACTTTGTACTTTCAACGTTTGACCATTCGGAGTCACCTAGTGCAG”, 13900 fluorescence intensity (a.u.).
Take “CAGCAGTGTGTGTAAGAGGAGAGAGAAGCAGTGCCCTTTACGGAGTCACCTAGTGCAG”: the binding signal was 8530 fluorescence intensity (a.u.).
For the sequence “GCTAGCGCTGGAATGGTCCTACTTCTTTCATTTACAACATCGGAGTCACCTAGTGCAG”, the binding signal is 8690 fluorescence intensity (a.u.).
As to “ATAAGATATTTTTGACTTTGGTCAAAGTCAAATTGTTTCACGGAGTCACCTAGTGCAG”, the binding signal was 15300 fluorescence intensity (a.u.).
As for “GCCTTCACAAAATCACAAGCGAATGATTTTACTGCCTTGCCGGAGTCACCTAGTGCAG”, the binding signal was 9190 fluorescence intensity (a.u.).
In the case of “CGGGCGATTCTAGGGTTATGGTTAGGGTTTTTTTTATTTTCGGAGTCACCTAGTGCAG”, the binding signal is 14500 fluorescence intensity (a.u.).
As for “GAGTACTCGTCCGGGGTTTTTAACTTTTTGCCACTTTTAACGGAGTCACCTAGTGCAG”, the figure is 9100 fluorescence intensity (a.u.).
On to “CATTATTAAAATATATATGTGTTACATTCGGTATTATATTCGGAGTCACCTAGTGCAG”, for which the binding signal is 8650 fluorescence intensity (a.u.).
As for “GTGTGGGGCTTTTAACTTTTTGTCACTTTTAAATTTTAAACGGAGTCACCTAGTGCAG”, the binding signal was 21300 fluorescence intensity (a.u.).
Consider “TGTGTGTGTATATATATGTAGCCTGTTCGCACATCATCTTCGGAGTCACCTAGTGCAG”, for which the binding signal is 13600 fluorescence intensity (a.u.).
Regarding “GGGTACAGGGGTGGGGACTTGGGTGTGTTGTGGTGGTTACCGGAGTCACCTAGTGCAG”, the binding signal was 12400 fluorescence intensity (a.u.).
In the case of “AACCTCCAACCTTTTAATTTCTCACGCGACCATGCACGACCGGAGTCACCTAGTGCAG” it was 8820 fluorescence intensity (a.u.).
With “GTGGCTTGAAAGGTCTGTGTGTTCTTGTTTGGGATTGAGGCGGAGTCACCTAGTGCAG”, the binding signal was 8440 fluorescence intensity (a.u.).
For the sequence “ACGCTGTTGTAATTCCAGATGTTGGTCAGTAGTCATTACTCGGAGTCACCTAGTGCAG”, the binding signal is 10700 fluorescence intensity (a.u.).
Turning to “TCTTCATTTCCGTGTTCAGCAGCTTTGCAATAATTTCTATCGGAGTCACCTAGTGCAG”, the binding signal was 11900 fluorescence intensity (a.u.).
As to “AATGTATGACGCCGTTGACTTTTTATCAAACGTTTGACCACGGAGTCACCTAGTGCAG”, the binding signal was 34800 fluorescence intensity (a.u.).
As for “TTGTTCTCTTTTTTTTTGCGTGCGTTGACTTTATCTTCAACGGAGTCACCTAGTGCAG”, the binding signal is 19900 fluorescence intensity (a.u.).
For “ACTACTTCCTCTGTTTCTAAATATTTGACGACGTTGATTTCGGAGTCACCTAGTGCAG”, the binding signal is 8050 fluorescence intensity (a.u.).
